Where two headings read alike, the source gives them in different places.
Tests used:
Conditions in all cases: n = 1
FAK = system: T1, FAK
T1 construct: gene PTK2

FER = system: FER
FES = system: FES
FGFR1 = system: FGFR1
FGFR2 = system: FGFR2
FGFR3 = system: FGFR3
FGFR4 = system: FGFR4
FGR = system: FGR
FLT1 = system: FLT1
FLT3-autoinhibited = system: FLT3-autoinhibited
[1] = concentration: 1 μM, replicates: in singlicate
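Also: KINOMEscan kinase panel screen.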

Structure (SMILES)	%Inh (FAK; [1])	%Inh (FER; [1])	%Inh (FES; [1])	%Inh (FGFR1; [1])	%Inh (FGFR2; [1])	%Inh (FGFR3; [1])	%Inh (FGFR4; [1])	%Inh (FGR; [1])	%Inh (FLT1; [1])	%Inh (FLT3-autoinhibited; [1])	%Inh (FAK; 1 µM)	%Inh (FER; 1 µM)	%Inh (FES; 1 µM)	%Inh (FGFR1; 1 µM)	%Inh (FGFR2; 1 µM)	%Inh (FGFR3; 1 µM)	%Inh (FGFR4; 1 µM)	%Inh (FGR; 1 µM)	%Inh (FLT1; 1 µM)	%Inh (FLT3-autoinhibited; 1 µM)
CCn1c(-c2cccnc2O)nc2cnccc21 [SB-736715]	0%	0%	0%	0%	0%	0%	0%	0%	0%	0%										
Cn1ccc2ncnc(Oc3cccc(C(=O)Nc4ccccc4)c3)c21	5%	8%	4%	0%	0%	0%	6%	5%	54%	15%										
Cc1cc(-c2ccc3c(c2)CC[C@@H](N[C@@H](C)c2ccccc2)C3)cnc1N.Cl [GW412617]	0%	27%	0%	9%	16%	56%	19%	26%	34%	8%										
Cc1cc(N2Cc3ccccc3C2)nc(Nc2ccc(S(=O)(=O)N3CCOCC3)cc2)n1.Cl [GSK1669917]	0%	25%	9%	0%	11%	15%	1%	0%	9%	0%										
Fc1cccc(COc2nnc(-c3ccc4c(c3)CCO4)o2)c1	0%	0%	14%	5%	0%	0%	0%	19%	0%	3%										
CCn1c(-c2ccccn2)nc2cnccc21 [SB-736398]	0%	2%	30%	1%	48%	77%	1%	41%	21%	0%										
Fc1cc(Cl)ccc1Nc1ccnc2cc(-c3ccc(CN4CCCCC4)o3)ccc12 [GW560116]	0%	5%	0%	0%	0%	0%	0%	31%	15%	0%										
O=C(O)COc1ncnc2cc(-c3ccc4[nH]ncc4c3)sc12	5%	0%	7%	23%	1%	0%	0%	0%	0%	39%										
COc1ccc2nc(-c3cccc(C)n3)nc(Nc3ccncc3)c2c1 [GSK204919]	0%	14%	17%	0%	7%	20%	20%	27%	28%	3%										
Cc1ccc(NC(=O)Nc2cccc(C(F)(F)F)c2)cc1 [GSK955403]											1%	0%	0%	1%	0%	5%	0%	0%	23%	0%
Cc1csc(-c2nc(Nc3ccncc3)c3ccccc3n2)n1 [GW869640]	3%	7%	10%	17%	6%	6%	16%	7%	19%	26%										
Cc1cccc(-c2cc(Nc3ccncc3)c3ccccc3n2)n1 [GSK223675]	0%	0%	0%	0%	0%	12%	0%	7%	13%	7%										
COC(=O)c1c(-c2ccccc2)c2cc(C(=O)O)ccc2c(=O)n1Cc1ccccc1	0%	0%	0%	0%	3%	0%	0%	0%	7%	3%										
CC1=C(C(=O)Nc2cc3cn[nH]c3cc2F)C(c2ccc(C(F)(F)F)cc2)CC(=O)N1 (stereo not drawn) [GSK429286]	0%	4%	0%	0%	3%	17%	8%	24%	17%	0%										
Cc1cccc(-c2nc(Nc3ccc4[nH]ncc4c3)c3ccccc3n2)n1 [GW857175]	0%	11%	0%	5%	0%	0%	0%	0%	12%	32%										
Clc1cc(Cl)cc(Nc2ccnc(Nc3cc(Cl)cc(Cl)c3)n2)c1 [GSK175726]	0%	13%	9%	0%	50%	22%	6%	46%	16%	0%										
COc1ccccc1CNC(=O)c1cc(C(=O)c2ccccc2C)c[nH]1 [GSK364507]	0%	8%	0%	0%	16%	4%	11%	23%	18%	0%										
Cc1ccc(NC(=O)Nc2cc(C(C)(C)C)nn2-c2ccccc2)cc1 [GSK1014915]	0%	20%	0%	6%	25%	16%	15%	18%	33%	38%										

Reference: paper PMC5540273 (PLoS ONE, 2017)
